# Reference: PubChem BioAssay (EPA / NIEHS)
# Where “and” joins values, the source holds several entries; their conditions need not be identical. Identical values can stand only once. Inconclusive results are not listed. Calls of active or inactive are those of the source. The calls were made as follows, unless noted: active = hit-call score of the fitted dose curve at least 0.9, where 1 is the maximum; inactive = score below 0.9.
# Assays:
# [1] = read-out: E-selectin (Homo sapiens) (UniProt P16581); test: BSK_SAg_Eselectin: BioMAP Diversity Plus: SAg Assay for Eselectin Biomarker Activity (AID 2283091); settings: primary human HUVEC with PBMC; actives raise or lower the signal
# Summary of the method: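 Primary human endothelial cells and peripheral blood mononuclear cells were co-cultured and exposed to chemical for 24 hours. E-selectin levels were then quantified by ELISA, with bidirectional curve fitting normalised to DMSO controls.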
# [2] = BSK_SAg_PBMCCytotoxicity: PBMC Cytotoxicity Assessment in the BioMAP Diversity Plus: SAg Assay (AID 2283093); settings: primary human HUVEC with PBMC;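 also: PBMC viability measured as Alamar Blue reduction fluorescence at 546/580 nm; fitted both ways against DMSO so a hit may be loss or gain of signal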;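 as to AC50: PBMC superantigen activated with SEB plus TSST-1 one hour after compound addition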
# Summary of the method: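 Compound added to 75,000 PBMC/well for 1 h; SEB and TSST-1 then added at 20 ng/mL final each; 90 h incubation; Alamar Blue 6 h; read 546/580 nm ex/em. Activity fitted bidirectionally relative to DMSO baseline.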
# [3] = read-out: Interleukin-8 (IL8), CXCL8 (gene 3576); test: BSK_SAg_IL8: BioMAP Diversity Plus: SAg Assay for Interleukin-8 (IL8) Biomarker Activity (AID 2283094); settings: primary human HUVEC with PBMC; actives raise or lower the signal
# Summary of the method: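 ELISA read-out of IL-8 in a primary human vascular co-culture (umbilical vein endothelium plus PBMC), taken 24 h after compound addition. Values derive from bidirectional fits against DMSO negative controls.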
# [4] = BSK_SAg_Proliferation: Cell Proliferation Assessment in the BioMAP Diversity Plus: SAg Assay (AID 2283095); settings: primary human HUVEC with PBMC;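 also: relative cell number as total protein by SRB absorbance in sub-confluent culture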
# Summary of the method: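 Cells (endothelium plus PBMC, human primary) were dosed with chemical, cultured 96 h, fixed in 10% TCA and stained with 0.1% SRB. Absorbance at 560 nm gave relative protein, fitted bidirectionally relative to DMSO.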
# [5] = BSK_SAg_SRB: Viability Assessment in the BioMAP Diversity Plus: SAg Assay (AID 2283096); settings: primary human HUVEC with PBMC;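 also: cells read one day after compound addition; hits may be either gain or loss of signal compared with DMSO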
# Summary of the method: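 Total protein by sulforhodamine B staining, 24 h after dosing, in HUVEC–PBMC co-culture; DMSO-referenced bidirectional fitting.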
# [6] = target: human CYP1A1, CYP1A1 (gene 1543) (UniProt P04798); test: NVS_ADME_hCYP1A1: NovaScreen (NVS) CYP450-related Enzyme Activity (ADME) Assay for human CYP1A1 (AID 2283100; active = hit-call score of the fitted dose curve at least 0.9, where 1 is the maximum)
# Sequence of human CYP1A1, CYP1A1 (gene 1543) (P04798 whole entry, looked up): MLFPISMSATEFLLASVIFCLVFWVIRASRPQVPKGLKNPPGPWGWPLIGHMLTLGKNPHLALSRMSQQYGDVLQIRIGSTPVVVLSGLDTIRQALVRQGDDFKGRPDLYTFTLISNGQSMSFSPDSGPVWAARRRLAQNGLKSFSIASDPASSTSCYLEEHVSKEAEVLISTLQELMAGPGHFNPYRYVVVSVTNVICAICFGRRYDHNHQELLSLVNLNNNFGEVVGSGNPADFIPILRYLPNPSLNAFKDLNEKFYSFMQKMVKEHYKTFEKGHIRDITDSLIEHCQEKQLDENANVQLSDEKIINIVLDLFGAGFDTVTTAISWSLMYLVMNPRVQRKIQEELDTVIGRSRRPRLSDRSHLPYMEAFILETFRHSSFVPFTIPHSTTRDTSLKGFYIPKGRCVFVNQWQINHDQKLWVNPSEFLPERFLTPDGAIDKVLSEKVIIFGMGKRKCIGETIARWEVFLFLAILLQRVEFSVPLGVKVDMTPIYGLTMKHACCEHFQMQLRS
# Summary of the method: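 Compounds first went through duplicate single-concentration testing at 10 uM against purified CYP1A1. Those passing a threshold such as 30% inhibition entered singleton dose-response, highest concentration 20 uM. Signal was fluorescence measured after 1 hour.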
# [7] = target: human CYP2J2, CYP2J2 (gene 1573) (UniProt P51589); test: NVS_ADME_hCYP2J2: NovaScreen (NVS) CYP450-related Enzyme Activity (ADME) Assay for human CYP2J2 (AID 2283106; active = hit-call score of the fitted dose curve at least 0.9, where 1 is the maximum)
# Sequence of human CYP2J2, CYP2J2 (gene 1573) (P51589 whole entry, looked up): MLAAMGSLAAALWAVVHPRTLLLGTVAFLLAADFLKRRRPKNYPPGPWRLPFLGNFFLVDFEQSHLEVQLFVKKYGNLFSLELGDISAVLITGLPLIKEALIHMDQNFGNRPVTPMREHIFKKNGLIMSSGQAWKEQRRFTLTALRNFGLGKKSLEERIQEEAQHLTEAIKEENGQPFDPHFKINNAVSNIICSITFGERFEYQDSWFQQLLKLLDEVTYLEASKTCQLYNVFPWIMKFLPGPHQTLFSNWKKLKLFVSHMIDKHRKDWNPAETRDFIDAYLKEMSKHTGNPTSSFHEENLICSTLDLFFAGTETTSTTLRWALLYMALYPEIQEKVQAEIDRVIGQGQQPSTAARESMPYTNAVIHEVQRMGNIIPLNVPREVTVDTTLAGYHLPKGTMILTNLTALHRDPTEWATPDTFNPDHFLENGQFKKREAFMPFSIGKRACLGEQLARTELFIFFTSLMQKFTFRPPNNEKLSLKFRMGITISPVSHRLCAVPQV
# Summary of the method: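 Cell-free assay of recombinant CYP2J2 with a fluorogenic substrate, read 1 h after dosing; loss of signal versus acetonitrile. Primary screen at 10 uM in duplicate, then concentration-response up to 20 uM for chemicals passing threshold (e.g., 30% inhibition).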
# [8] = target: human CYP2D6, CYP2D6 (gene 1565) (UniProt P10635); test: NVS_ADME_hCYP2D6: NovaScreen (NVS) CYP450-related Enzyme Activity (ADME) Assay for human CYP2D6 (AID 2283107; active = hit-call score of the fitted dose curve at least 0.9, where 1 is the maximum)
# Sequence of human CYP2D6, CYP2D6 (gene 1565) (P10635 whole entry, looked up): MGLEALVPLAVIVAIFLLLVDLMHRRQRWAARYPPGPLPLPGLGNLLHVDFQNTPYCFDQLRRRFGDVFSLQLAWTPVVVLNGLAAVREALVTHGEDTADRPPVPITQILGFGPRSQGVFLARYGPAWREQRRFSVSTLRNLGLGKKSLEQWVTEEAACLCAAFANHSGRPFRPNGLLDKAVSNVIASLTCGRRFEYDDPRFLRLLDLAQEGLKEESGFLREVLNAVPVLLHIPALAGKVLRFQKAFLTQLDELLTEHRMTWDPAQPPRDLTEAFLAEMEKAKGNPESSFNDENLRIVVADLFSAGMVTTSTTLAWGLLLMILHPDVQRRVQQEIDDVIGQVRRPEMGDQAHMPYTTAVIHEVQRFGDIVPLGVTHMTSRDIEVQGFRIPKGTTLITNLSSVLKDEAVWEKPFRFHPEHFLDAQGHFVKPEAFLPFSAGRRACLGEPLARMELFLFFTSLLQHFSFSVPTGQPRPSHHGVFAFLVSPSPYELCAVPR
# Summary of the method: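 Compounds were first tested in duplicate at 10 uM against recombinant enzyme produced in insect cells, with substrate turnover measured by fluorescence after 1 hour. Decreased signal, referenced to acetonitrile vehicle, was taken as reduced enzyme activity. Active chemicals went on to concentration-response testing.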
# [9] = target: human CYP2C9, CYP2C9 (gene 1559) (UniProt P11712); test: NVS_ADME_hCYP2C9: NovaScreen (NVS) CYP450-related Enzyme Activity (ADME) Assay for human CYP2C9 (AID 2283108; active = hit-call score of the fitted dose curve at least 0.9, where 1 is the maximum)
# Sequence of human CYP2C9, CYP2C9 (gene 1559) (P11712 whole entry, looked up): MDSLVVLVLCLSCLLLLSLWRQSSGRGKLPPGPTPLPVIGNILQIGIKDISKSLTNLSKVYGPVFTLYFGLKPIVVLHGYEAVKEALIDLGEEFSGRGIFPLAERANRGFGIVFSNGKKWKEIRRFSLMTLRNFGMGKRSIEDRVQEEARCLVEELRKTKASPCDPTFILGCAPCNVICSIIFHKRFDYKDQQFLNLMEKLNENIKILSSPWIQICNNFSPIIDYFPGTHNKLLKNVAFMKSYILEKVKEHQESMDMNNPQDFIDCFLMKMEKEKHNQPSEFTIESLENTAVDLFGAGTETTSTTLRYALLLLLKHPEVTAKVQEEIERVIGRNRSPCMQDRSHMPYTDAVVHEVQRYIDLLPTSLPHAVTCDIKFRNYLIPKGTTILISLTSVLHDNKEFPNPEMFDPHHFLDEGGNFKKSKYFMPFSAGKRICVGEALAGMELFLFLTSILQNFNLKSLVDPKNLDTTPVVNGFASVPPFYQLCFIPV
# Summary of the method: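 Fluorescence readout of CYP2C9 activity (SF9-expressed human enzyme) at 0.75 h. The primary screen used 10 uM in duplicate, with concentration-response follow-up for actives; acetonitrile was the negative control.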
# [10] = target: human CYP4F12, CYP4F12 (gene 66002) (UniProt Q9HCS2); test: NVS_ADME_hCYP4F12: NovaScreen (NVS) CYP450-related Enzyme Activity (ADME) Assay for human CYP4F12 (AID 2283111; active = hit-call score of the fitted dose curve at least 0.9, where 1 is the maximum)
# Summary of the method: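 Cell-free fluorescence assay of recombinant human CYP4F12 activity on a specific substrate, read 0.5 h after dosing. Primary screen in duplicate at 10 uM, then concentration series for actives; loss of signal fitted against acetonitrile negative control.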
# [11] = target: Cytochrome P450 2C19 (Homo sapiens) (UniProt P33261); test: NVS_ADME_hCYP2C19: NovaScreen (NVS) CYP450-related Enzyme Activity (ADME) Assay for human CYP2C19 (AID 2283113; active = hit-call score of the fitted dose curve at least 0.9, where 1 is the maximum;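 as to AC50: potency for inhibition seen as loss of fluorescent signal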)
# Summary of the method: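 Chemicals first screened in duplicate at 10 uM against recombinant human enzyme produced in insect cells; confirmed actives then run as concentration series. Fluorogenic substrate turnover read by fluorescence after 1 h, normalised to acetonitrile.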
# [12] = target: human CYP19A1, CYP19A1 (gene 1588) (UniProt P11511); test: NVS_ADME_hCYP19A1: NovaScreen (NVS) CYP450-related Enzyme Activity (ADME) Assay for human CYP19A1 (AID 2283098; active = hit-call score of the fitted dose curve at least 0.9, where 1 is the maximum)
# Summary of the method: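 Biochem, cell-free; recombinant enzyme + specific substrate; fluorescence intensity at 0.5 h post-dose; 10 uM duplicate primary, conc. series for actives; acetonitrile = negative control/baseline; positive and negative controls on every plate.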
# [13] = target: human CYP1A2, CYP1A2 (gene 1544) (UniProt P05177); test: NVS_ADME_hCYP1A2: NovaScreen (NVS) CYP450-related Enzyme Activity (ADME) Assay for human CYP1A2 (AID 2283102; active = hit-call score of the fitted dose curve at least 0.9, where 1 is the maximum;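 as to AC50: fluorescence from turnover of a fluorogenic substrate by recombinant insect-cell CYP1A2; potency for inhibition since loss of fluorescence marks reduced CYP1A2 activity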)
# Sequence of human CYP1A2, CYP1A2 (gene 1544) (P05177 whole entry, looked up): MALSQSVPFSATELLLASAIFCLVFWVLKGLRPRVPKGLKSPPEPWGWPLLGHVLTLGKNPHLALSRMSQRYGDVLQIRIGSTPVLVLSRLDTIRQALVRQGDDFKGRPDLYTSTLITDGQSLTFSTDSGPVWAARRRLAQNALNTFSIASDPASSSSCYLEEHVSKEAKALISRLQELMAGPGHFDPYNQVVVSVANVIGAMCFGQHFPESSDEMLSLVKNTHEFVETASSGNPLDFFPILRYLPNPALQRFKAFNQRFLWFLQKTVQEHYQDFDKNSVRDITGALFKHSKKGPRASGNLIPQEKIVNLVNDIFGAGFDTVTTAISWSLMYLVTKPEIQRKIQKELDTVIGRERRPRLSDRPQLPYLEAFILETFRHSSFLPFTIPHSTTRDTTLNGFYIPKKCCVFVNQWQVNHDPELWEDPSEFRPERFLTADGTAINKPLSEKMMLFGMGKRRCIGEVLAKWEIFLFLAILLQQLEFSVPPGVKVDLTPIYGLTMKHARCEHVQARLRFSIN
# Summary of the method: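 Compounds were tested at 10 uM in duplicate against recombinant CYP1A2 produced in insect cells. Enzyme activity was measured by fluorescence 0.5 h after dosing, with loss of signal versus acetonitrile control. Active compounds were re-tested in concentration series.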
# [14] = target: Cytochrome P450 2C18 (Homo sapiens) (UniProt P33260); test: NVS_ADME_hCYP2C18: NovaScreen (NVS) CYP450-related Enzyme Activity (ADME) Assay for human CYP2C18 (AID 2283103)
# Sequence of Cytochrome P450 2C18 (Homo sapiens) (P33260 whole entry, looked up): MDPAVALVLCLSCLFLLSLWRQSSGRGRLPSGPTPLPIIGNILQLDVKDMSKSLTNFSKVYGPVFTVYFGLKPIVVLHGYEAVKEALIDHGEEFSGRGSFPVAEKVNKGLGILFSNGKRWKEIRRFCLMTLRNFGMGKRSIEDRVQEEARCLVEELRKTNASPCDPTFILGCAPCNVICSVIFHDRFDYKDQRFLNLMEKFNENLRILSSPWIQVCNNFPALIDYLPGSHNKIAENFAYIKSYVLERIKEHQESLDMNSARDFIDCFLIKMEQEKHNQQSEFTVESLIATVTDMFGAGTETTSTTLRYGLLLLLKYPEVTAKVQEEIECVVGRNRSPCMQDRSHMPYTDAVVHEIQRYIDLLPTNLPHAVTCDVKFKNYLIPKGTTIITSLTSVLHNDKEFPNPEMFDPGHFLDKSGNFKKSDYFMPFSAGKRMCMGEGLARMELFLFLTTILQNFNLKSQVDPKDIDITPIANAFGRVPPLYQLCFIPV
# Summary of the method: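 Cell-free recombinant human CYP2C18 with fluorogenic substrate; fluorescence intensity read 0.5 h after dosing. Single-point screen at 10 uM in duplicate, then concentration-response up to 20 uM; loss of signal fitted against acetonitrile baseline.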
# [15] = target: Cytochrome P450 3A4 (Homo sapiens) (UniProt P08684); test: NVS_ADME_hCYP3A4: NovaScreen (NVS) CYP450-related Enzyme Activity (ADME) Assay for human CYP3A4 (AID 2283110; active = hit-call score of the fitted dose curve at least 0.9, where 1 is the maximum)
# Sequence of Cytochrome P450 3A4 (Homo sapiens) (P08684 whole entry, looked up): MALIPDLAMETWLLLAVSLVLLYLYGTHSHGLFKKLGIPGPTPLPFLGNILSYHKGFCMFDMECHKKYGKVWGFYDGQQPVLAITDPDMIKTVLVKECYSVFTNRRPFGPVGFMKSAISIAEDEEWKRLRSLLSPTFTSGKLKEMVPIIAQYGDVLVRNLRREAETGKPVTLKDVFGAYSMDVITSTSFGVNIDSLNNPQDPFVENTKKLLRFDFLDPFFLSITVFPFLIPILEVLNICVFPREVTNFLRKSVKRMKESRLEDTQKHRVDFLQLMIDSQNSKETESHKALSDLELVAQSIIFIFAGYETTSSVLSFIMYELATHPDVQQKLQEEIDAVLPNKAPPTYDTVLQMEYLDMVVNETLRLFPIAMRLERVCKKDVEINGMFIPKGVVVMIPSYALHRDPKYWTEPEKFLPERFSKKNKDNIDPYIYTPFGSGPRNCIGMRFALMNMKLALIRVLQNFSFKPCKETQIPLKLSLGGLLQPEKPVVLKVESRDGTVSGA
# Summary of the method: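 Compounds were first screened in duplicate at 10 uM against recombinant CYP3A4 produced in insect cells, then actives were run in concentration series. Enzyme activity was measured by fluorescence after 0.33 hour, with acetonitrile as baseline.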
# [16] = target: human CYP2C8, CYP2C8 (gene 1558) (UniProt P10632); test: NVS_ADME_hCYP2C8: NovaScreen (NVS) CYP450-related Enzyme Activity (ADME) Assay for human CYP2C8 (AID 2283104)
# Summary of the method: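 Recombinant human CYP2C8 with fluorogenic substrate, 0.5 h, fluorescence intensity; signal loss fitted versus acetonitrile. Screened in duplicate at 10 uM, then actives run in concentration-response up to 20 uM.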
# [17] = target: rat CYP1A2, Cyp1a2 (gene 24297) (UniProt P04799); test: NVS_ADME_rCYP1A2: NovaScreen (NVS) CYP450-related Enzyme Activity (ADME) Assay for rat CYP1A2 (AID 2283115; active = hit-call score of the fitted dose curve at least 0.9, where 1 is the maximum)
# Sequence of rat CYP1A2, Cyp1a2 (gene 24297) (P04799 whole entry, looked up): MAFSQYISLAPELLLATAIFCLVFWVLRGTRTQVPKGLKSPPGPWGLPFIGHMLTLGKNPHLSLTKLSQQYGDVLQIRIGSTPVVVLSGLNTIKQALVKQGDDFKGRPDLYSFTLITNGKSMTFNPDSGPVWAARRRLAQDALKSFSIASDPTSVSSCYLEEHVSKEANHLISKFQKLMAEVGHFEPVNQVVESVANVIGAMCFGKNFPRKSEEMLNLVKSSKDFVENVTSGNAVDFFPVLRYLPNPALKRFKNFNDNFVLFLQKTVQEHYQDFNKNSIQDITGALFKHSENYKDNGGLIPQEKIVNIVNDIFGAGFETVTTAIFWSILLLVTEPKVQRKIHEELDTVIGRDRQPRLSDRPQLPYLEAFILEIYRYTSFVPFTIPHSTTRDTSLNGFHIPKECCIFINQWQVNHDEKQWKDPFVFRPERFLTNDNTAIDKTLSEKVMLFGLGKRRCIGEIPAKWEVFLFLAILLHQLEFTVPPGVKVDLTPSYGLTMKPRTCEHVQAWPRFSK
# Summary of the method: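 Cell-free recombinant rat enzyme with fluorogenic substrate, read by fluorescence intensity 1 hour after dosing. Loss of signal versus acetonitrile negative control; primary screen at 10 uM in duplicate, actives followed in concentration series.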
# [18] = target: human CYP2A6, CYP2A6 (gene 1548) (UniProt P11509); test: NVS_ADME_hCYP2A6: NovaScreen (NVS) CYP450-related Enzyme Activity (ADME) Assay for human CYP2A6 (AID 2283099; active = hit-call score of the fitted dose curve at least 0.9, where 1 is the maximum)
# Summary of the method: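 Recombinant human CYP2A6 from insect cells was incubated with chemical for 0.5 h and activity read by fluorescence. Single-concentration duplicates at 10 uM preceded concentration-response testing to 20 uM, with activity referenced to acetonitrile.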
# Sequence of E-selectin (Homo sapiens) (P16581 whole entry, looked up): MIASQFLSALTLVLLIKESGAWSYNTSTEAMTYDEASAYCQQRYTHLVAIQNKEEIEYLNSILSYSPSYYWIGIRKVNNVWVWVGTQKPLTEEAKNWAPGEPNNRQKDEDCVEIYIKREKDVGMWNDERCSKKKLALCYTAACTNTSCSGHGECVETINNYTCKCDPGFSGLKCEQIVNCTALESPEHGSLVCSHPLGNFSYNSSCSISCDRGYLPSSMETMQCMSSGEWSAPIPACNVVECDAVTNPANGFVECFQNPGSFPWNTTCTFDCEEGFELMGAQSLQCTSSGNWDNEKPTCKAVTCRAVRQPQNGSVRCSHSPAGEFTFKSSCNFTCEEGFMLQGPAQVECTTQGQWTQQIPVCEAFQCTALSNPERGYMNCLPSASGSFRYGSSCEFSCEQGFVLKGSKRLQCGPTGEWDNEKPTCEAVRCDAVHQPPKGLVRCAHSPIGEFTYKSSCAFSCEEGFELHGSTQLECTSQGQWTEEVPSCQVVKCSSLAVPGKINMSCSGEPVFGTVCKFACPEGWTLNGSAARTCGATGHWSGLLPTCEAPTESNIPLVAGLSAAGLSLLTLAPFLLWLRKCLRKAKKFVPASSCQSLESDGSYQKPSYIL
compound,measurement,setting,value
CS/C(C)=N/OC(=O)N(C)SN(C)C(=O)O/N=C(\C)SC,AC50,[1],31.4 µM (active)
same,AC50,[2],8.27 µM (active)
same,AC50,[3],16 µM (active)
same,AC50,[4],5.3 µM (active)
same,AC50,[5],28.4 µM (active)
same,AC50,[6],10 µM (active)
same,AC50,[7],2.79 µM (active)
same,AC50,[8],0.934 µM (active)
same,AC50,[9],5.64 µM (active)
same,outcome,[10],inactive
same,AC50,[11],3.43 µM (active)
C#CCOS(=O)OC1CCCCC1Oc1ccc(C(C)(C)C)cc1 (stereo not drawn),AC50,[1],4.02 µM (active)
same,AC50,[2],14.6 µM (active)
same,AC50,[3],1.92 µM (active)
same,AC50,[4],1.16 µM (active)
same,AC50,[5],10.8 µM (active)
same,outcome,[12],inactive
same,outcome,[13],inactive
same,AC50,[14],10 µM (active)
same,outcome,[9],inactive
same,outcome,[15],inactive
same,AC50,[11],14.3 µM (active)
CCCCNC(=O)OCC#CI,AC50,[1],25 µM (active) and 22.7 µM (active)
same,AC50,[2],7.02 µM (active) and 7.09 µM (active)
same,AC50,[3],22.1 µM (active) and 14.7 µM (active)
same,AC50,[4],2.71 µM (active) and 2.68 µM (active)
same,AC50,[5],28.6 µM (active)
same,AC50,[14],2.41 µM (active) and 4.8 µM (active)
same,AC50,[11],1.81 µM (active) and 2.46 µM (active)
Cc1ccc(-c2c(Cl)nc(C#N)n2S(=O)(=O)N(C)C)cc1,AC50,[1],13.5 µM (active)
same,outcome,[2],inactive
same,AC50,[3],13.4 µM (active)
same,AC50,[4],30 µM (active)
same,AC50,[5],25 µM (active)
same,AC50,[13],5.8 µM (active)
same,AC50,[14],10 µM (active)
same,AC50,[16],3.9 µM (active)
same,AC50,[9],4.54 µM (active)
same,AC50,[11],7.38 µM (active)
same,outcome,[17],inactive
C=CCC1=C(C)[C@@H](OC(=O)[C@@H]2[C@@H](C=C(C)C)C2(C)C)CC1=O,AC50,[1],27.4 µM (active)
same,AC50,[2],32.4 µM (active)
same,AC50,[3],25.3 µM (active)
same,AC50,[4],33.8 µM (active)
same,AC50,[5],29.2 µM (active)
same,AC50,[8],10 µM (active)
same,AC50,[9],5.73 µM (active)
same,AC50,[11],6.39 µM (active)
COC(=O)C(C)Oc1ccc(Oc2ccc(Cl)cc2Cl)cc1 (stereo not drawn),outcome,[1],inactive
same,outcome,[2],inactive
same,outcome,[3],inactive
same,outcome,[4],inactive
same,outcome,[5],inactive
same,AC50,[11],10 µM (active) and 14.1 µM (active) and 7.91 µM (active)
CN(C)C(=S)SSC(=S)N(C)C,AC50,[1],24.8 µM (active)
same,AC50,[2],3.87 µM (active)
same,AC50,[3],18.6 µM (active)
same,AC50,[5],35.3 µM (active)
same,outcome,[18],inactive
same,AC50,[14],2.26 µM (active)
same,AC50,[7],6.56 µM (active)
same,AC50,[8],2.15 µM (active)
same,AC50,[9],1.92 µM (active)
same,outcome,[15],inactive
same,AC50,[11],0.78 µM (active)
same,outcome,[17],inactive
CCOC(=O)C(Cl)Cc1cc(-n2nc(C)n(C(F)F)c2=O)c(F)cc1Cl (stereo not drawn),outcome,[1],inactive
same,outcome,[2],inactive
same,outcome,[3],inactive
same,AC50,[4],21.2 µM (active)
same,outcome,[5],inactive
same,AC50,[6],5.46 µM (active)
same,outcome,[13],inactive
same,outcome,[14],inactive
same,AC50,[11],10 µM (active)
CCc1nn(C)c(C(=O)NCc2ccc(C(C)(C)C)cc2)c1Cl,AC50,[1],3.97 µM (active)
same,AC50,[2],34.8 µM (active)
same,AC50,[3],5.02 µM (active)
same,AC50,[4],20 µM (active)
same,AC50,[5],29.4 µM (active)
same,outcome,[16],inactive
CCNc1nc(Cl)nc(NCC)n1,outcome,[1],inactive
same,outcome,[2],inactive
same,outcome,[3],inactive
same,outcome,[4],inactive
same,outcome,[5],inactive
same,outcome,[6],inactive
same,AC50,[7],0.2 µM (active)
COP(N)(=O)SC (stereo not drawn),outcome,[1],inactive
same,outcome,[2],inactive
same,outcome,[3],inactive
same,outcome,[4],inactive
same,outcome,[5],inactive
same,outcome,[12],inactive
O=C(O)c1nc(Cl)ccc1Cl,outcome,[1],inactive
same,outcome,[2],inactive
same,outcome,[3],inactive
same,outcome,[4],inactive
same,outcome,[5],inactive
same,outcome,[15],inactive
same,outcome,[11],inactive
Fc1ccc(Oc2ccnc3cc(Cl)cc(Cl)c23)cc1,AC50,[1],20.5 µM (active)
same,AC50,[2],31.4 µM (active)
same,AC50,[3],15.9 µM (active)
same,AC50,[4],22.7 µM (active)
same,AC50,[5],25.5 µM (active)
same,AC50,[13],7.42 µM (active)
same,outcome,[11],inactive
